High-throughput results: PubChem, National Center for Advancing Translational Sciences (NCATS)
aSyn yeast inh: rescues yeast growth from alpha-synuclein toxicity. Yeast expressing alpha-synuclein, growth rescue, BacTiter-Glo, 24 h. Potency, µM (top dose mostly 46.1 µM), inactives show top-dose growth rescue (activation), hits mostly activators. actives 0.14% (n = 370,000); note: % of control where 0% means no effect; nearly all actives have a fitted effect of over 65% in size
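Rescue of yeast growth: cells expressing toxic alpha-synuclein, induced in galactose at OD600 0.02, incubated with compound 24 h at 30 C. ATP luminescence quantified growth; inhibitors of toxicity appear as activators.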
Mito fusion act: inhibitors of mitochondrial division or activators of mitochondrial fusion. AID 485298. actives 0.23% (n = 320,000). S. cerevisiae fusion-defective mutant growth rescue, CellTiterGlo 48 h. Potency, µM (highest dose often 46.1 µM), for inactives: top-dose growth rescue (activation), most hits filed as activators; note: % of control where 0% means no effect; nearly all actives have a fitted effect of over 45% in size
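Read-out: ATP-based luminescence (CellTiterGlo, 10 min ambient) reporting growth of fusion-defective ts yeast after 48 hours at 37C on glycerol/ethanol YPEG medium in the presence of compound.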
TDP-43 yeast inh: rescues yeast growth from TDP-43 toxicity; TDP-43 expressing yeast growth rescue, BacTiter-Glo, 24 h; Potency, µM (series often up to 46.1 µM), for inactives: at the top dose growth rescue (activation), usual class: activators; actives 1.8% (n = 410,000); AID 652104; note: % of control where 0% means no effect; nearly all actives have a fitted effect of over 50% in size
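Galactose-induced TDP-43 yeast, OD600=0.02, compound pinned; 24 hr, 30 deg C; BacTiter-Glo luminescence for growth. Inhibitors of TDP-43 toxicity read as activators.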
FUS suppressor: rescues growth of FUS-expressing yeast; S. cerevisiae FUS-expressing, growth rescue, OD600, 24 h; Potency, µM (top dose mostly 76.6 µM), most hits filed as activators; actives 0.24% (n = 390,000);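 note: plate controls were DMSO vehicle for no effect and reference control for full effect; nearly all actives have a fitted effect of over 55% in size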
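Restored growth of FUS-toxic S. cerevisiae, read as 600 nm absorbance after 24 h at 30C in galactose medium (starting OD 0.005). Controls CP55940 and DMSO.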
Abeta rescue: compounds reversing amyloid beta toxicity in yeast; yeast expressing A-beta42, growth rescue, OD600, 48 h; response scale: 0% DMSO, 100% iron-clioquinol control; Potency, µM (highest dose often 46.1 µM), most hits filed as activators; actives 0.063% (n = 410,000); AID 1347071; note: nearly all actives have a fitted effect of over 55% in size
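Yeast growth medium received pinned compounds, then yeast cells expressing toxic A-beta were added; plates incubated at 30 C for 48 hr. Growth read as absorbance at 600 nm, normalized to DMSO and equimolar FeCl3 plus clioquinol controls.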
* marks the source's active call; other numbers are inactive results; [ ] = remark or other dose. Hits are enriched below; roughly 2.2% of the tested compounds scored in any of these assays. Calls come from the whole dose curve; as a rule, active = well fitted curve in the direction sought with a large enough effect; inconclusive = small, poorly fitted or top-dose-only effect, or another doubt; inactive = no such curve, though single readings can be large; an effect the other way counts as inactive or inconclusive. Potency is the fitted concentration of half-maximal effect.

COc1cc(OC)c(C(=O)O/N=C(\N)c2ccc(C)cc2)cc1OC was read as aSyn yeast inh -18%, Mito fusion act 4%, TDP-43 yeast inh 11µM*, FUS suppressor inactive and Abeta rescue inactive.
CCOC(=O)c1sc2ncnc(NCc3ccco3)c2c1C was read as aSyn yeast inh 3%, Mito fusion act -2%, TDP-43 yeast inh 20µM*, FUS suppressor inactive and Abeta rescue inconclusive.
Screening CC(=O)NC(c1cccc(F)c1)c1nc(-c2cnc3ccccc3c2)cs1 (stereo not drawn) returned aSyn yeast inh 3%, TDP-43 yeast inh 0%, FUS suppressor inactive and Abeta rescue inactive.
For c1ccc(-c2c3ccccc3nc3[nH]c4ccccc4c23)cc1 the results were aSyn yeast inh -23%, Mito fusion act 4%, TDP-43 yeast inh inconclusive, FUS suppressor inactive and Abeta rescue inconclusive.
`COc1cc(NC(=O)C(CCS(C)(=O)=O)N2Cc3ccccc3C2=O)cc(OC)c1OC` (stereo not drawn) gave TDP-43 yeast inh 6%, FUS suppressor inactive and Abeta rescue inactive.
For CN=c1scc(-c2ccco2)n1/N=C/c1ccc(O)c(O)c1 the results were aSyn yeast inh 13%, Mito fusion act -16%, TDP-43 yeast inh 28µM*, FUS suppressor inactive and Abeta rescue inactive.
Screening O=C(COc1ccccc1)Nc1nnc(-c2ccccc2Cl)o1 returned aSyn yeast inh 8%, TDP-43 yeast inh 0%, FUS suppressor inactive and Abeta rescue inactive.
`O=C(/C=C/c1ccco1)NC(=S)Nc1cc(C(F)(F)F)ccc1N1CCOCC1` gave aSyn yeast inh 1%, Mito fusion act -13%, TDP-43 yeast inh -15%, FUS suppressor inactive and Abeta rescue inactive.
Screening Cc1ccc(C)c(CN2C(=O)NC3(CCCCCC3)C2=O)c1 returned aSyn yeast inh 0%, Mito fusion act -2%, TDP-43 yeast inh 22µM*, FUS suppressor inactive and Abeta rescue inconclusive.
COc1cc(CC(=O)Nc2cccc(SC)c2)cc(OC)c1OC was read as aSyn yeast inh 1%, Mito fusion act -2%, TDP-43 yeast inh -1%, FUS suppressor inactive and Abeta rescue inactive.
For COCCNc1nc(Oc2ccc(C(N)=O)cc2)c2sccc2n1 the results were aSyn yeast inh -7%, TDP-43 yeast inh 7%, FUS suppressor inactive and Abeta rescue inactive.
`CCCCNC(=S)N1CCC(Cc2ccccc2)CC1` gave aSyn yeast inh -9%, Mito fusion act -3%, TDP-43 yeast inh 11%, FUS suppressor inactive and Abeta rescue 18µM*.
For CC(=O)N1c2ccc(S(=O)(=O)N3CCCC(C(=O)N4CCCCC4)C3)cc2CC1C (stereo not drawn) the results were aSyn yeast inh 0%, Mito fusion act 7%, TDP-43 yeast inh -25%, FUS suppressor inactive and Abeta rescue inactive.
Screening CCOc1ccccc1NC(=S)Nc1ncccc1C returned aSyn yeast inh -11%, Mito fusion act 24%, TDP-43 yeast inh 14µM* and Abeta rescue inactive.
Cc1ccc2c(c1)C(=O)CC(c1ccc3c(c1)OCCO3)O2 (stereo not drawn) was read as aSyn yeast inh -14%, Mito fusion act -35%, TDP-43 yeast inh 11µM*, FUS suppressor inactive and Abeta rescue inactive.
Screening COc1cc2ccccc2cc1C(=O)N1CCN(c2nc3c(F)cccc3s2)CC1 returned TDP-43 yeast inh 11µM*, FUS suppressor inactive and Abeta rescue inactive.
`Cc1[nH]c2ccc(C(=O)N3CCN(c4ccccc4F)CC3)cc2c1C` gave TDP-43 yeast inh 22µM*, FUS suppressor inconclusive and Abeta rescue inactive.
Screening Cc1cc2cc(C(=O)N3CCc4c([nH]c5ccccc45)C3c3ccccn3)ccc2o1 (stereo not drawn) returned aSyn yeast inh inconclusive, Mito fusion act inconclusive, TDP-43 yeast inh 25µM*, FUS suppressor inconclusive and Abeta rescue inactive.
`O=C1C(=O)C(c2ccc(O)cc2O)Oc2cc(O)cc(O)c21` (stereo not drawn) gave aSyn yeast inh 1%.
Screening Cc1c(-c2ccc(Cl)cc2)oc(=O)c2c(N)n(-c3ccccc3)nc12 returned aSyn yeast inh 0%, Mito fusion act 9%, TDP-43 yeast inh -6% and Abeta rescue inactive.
Screening COc1ccc(-n2ncc(C(=O)NCCCN3CCCCC3)c2C2CCN(C(=O)OC(C)(C)C)CC2)cc1 returned TDP-43 yeast inh -9%, FUS suppressor inactive and Abeta rescue inactive.
For CCc1cccc(C)c1NC(=O)C(CC)Sc1nc2ccncc2[nH]1 (stereo not drawn) the results were TDP-43 yeast inh -23%, FUS suppressor inactive and Abeta rescue inactive.
Cc1cccc2sc(N(Cc3cccnc3)C(=O)C3CCCCC3)nc12 was read as TDP-43 yeast inh 3.5µM*, FUS suppressor inactive and Abeta rescue inactive.
For N#Cc1nccnc1S(=O)(=O)c1cccs1 the results were aSyn yeast inh -5%, Mito fusion act -12%, TDP-43 yeast inh 13µM*, FUS suppressor inactive and Abeta rescue inactive.
CCCOc1ccc(NC(=O)CC2C(=O)N(c3ccc(F)cc3)C(=O)N2CC(C)C)cc1 (stereo not drawn) was read as TDP-43 yeast inh 2%, FUS suppressor inactive and Abeta rescue inactive.
`O=C(O)c1ccc(NC(=O)c2cccc(S(=O)(=O)Nc3ccc(C(=O)O)cc3)c2)cc1` gave aSyn yeast inh 2%, Mito fusion act 1%, TDP-43 yeast inh 21%, FUS suppressor inactive and Abeta rescue inactive.
For Clc1ccc(OCc2nn3c(-c4ccco4)nnc3s2)cc1 the results were aSyn yeast inh -3%, Mito fusion act inconclusive, TDP-43 yeast inh 18µM*, FUS suppressor inactive and Abeta rescue inactive.
CSc1ncccc1C(=O)N1CCN(S(=O)(=O)c2ccc3ccccc3c2)CC1 was read as aSyn yeast inh 1%, Mito fusion act -5%, TDP-43 yeast inh 9%, FUS suppressor inconclusive and Abeta rescue inactive.
`COc1ccc2c(c1)CC(C(=O)NCc1ccc(F)cc1)CO2` (stereo not drawn) gave TDP-43 yeast inh 0%[9.22 µM], FUS suppressor inactive and Abeta rescue inactive.
Cc1cc(NC(=O)C(C)C)cc(-c2nc3ncccc3o2)c1O was read as TDP-43 yeast inh 6%, FUS suppressor inactive and Abeta rescue inactive.
For C[C@H](NC(=O)c1[nH]cnc1C(=O)Nc1ccccc1)c1ccccc1 the results were aSyn yeast inh -26%, Mito fusion act -37%, TDP-43 yeast inh 25µM*, FUS suppressor inactive and Abeta rescue inactive.
Screening CCCCn1c(=O)c2ccccc2n2c(=S)[nH]nc12 returned aSyn yeast inh 9%, Mito fusion act 20%, TDP-43 yeast inh inconclusive, FUS suppressor inactive and Abeta rescue inactive.
`Cc1cccc(C)c1NC(=O)c1sc(-n2nc(C)c(Cc3ccc4c(c3)OCO4)c2C)nc1C` gave TDP-43 yeast inh -2%, FUS suppressor inactive and Abeta rescue inactive.
